Screens as filed in PubChem.
Epigenetic reg: regulators of epigenetic silencing causing reporter derepression in mouse cells | murine LDR cells, GFP reporter derepression, 30 h | Potency, µM (doses to about 53.9 µM), for inactives: at the highest dose GFP activation, usual class: activators | 280,000 compounds, 0.2% hits | AID 1865; active means well fitted activation curve with a large enough effect; inconclusive means small, poorly fitted or top-dose-only effect; further: potency means the concentration at half of the fitted maximal effect; % of control where 0% means no effect; nearly all actives have a fitted effect of over 60% in size
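Reporter derepression read as number of fluorescent GFP-positive objects, 20-120 um in size, counted by laser-scanning cytometer. Mouse LDR line with an epigenetically silenced CMV-GFP locus; compound incubation 30 h, 37 C.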
Menin MLL FP TR: inhibitors of human menin-MLL interaction, mutant MLL peptide; 270,000 compounds, 0.23% hits; AID 1768; O00255; Potency, µM (highest dose often 61.6 µM), for the others: at the top dose FP activity change, negative = inhibition, most hits filed as inhibitors; Menin + Texas Red MLL mutant peptide, fluorescence polarization; active means well fitted inhibition curve with a large enough effect in the polarisation, with a control signal flat, not every such curve was filed as active; inconclusive means small, poorly fitted or top-dose-only effect, or effect the other way, or a change in a side signal; inactive means no such curve, though single readings can be large or run the other way; the % refers to the polarisation; further: potency means the concentration at half of the fitted maximal effect; % of control where 0% means no effect
PINK1 expr mod: changes PINK1 expression; PINK1 immunofluorescence, high-content cytometry, 24 h; 410,000 compounds, 0.2% hits; Potency, µM (titrated, usually from 76.6 µM), inactives show at the top dose activation (PINK1 increase), hits mostly activators; active means well fitted activation curve with a large enough effect; inconclusive means small, poorly fitted or top-dose-only effect; cell line not stated here; further: potency means the concentration at half of the fitted maximal effect; % of control where 0% means no effect; nearly all actives have a fitted effect of over 65% in size
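Cells are seeded, rested 12 hours, then given compound at five concentrations or DMSO for 24 hours. After fixation, blocking and antibody staining, PINK1 amount and mitochondrial localization are scored; CCCP serves as control.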
Menin-MLL FL inh: menin-MLL binding inhibition, fluorescein peptide | Fluorescence polarization, fluorescein-MLL peptide displacement from menin | FP activity change, % at 61.4 µM | 290,000 tested, under 10 active | AID 1766; active means well fitted curve in the direction sought with a large enough effect in the polarisation, not every such curve was filed as active; inconclusive means small, poorly fitted or top-dose-only effect, or effect the other way, or a change in a side signal; inactive means no such curve, though single readings can be large or run the other way; the % refers to the polarisation; further: % of control where 0% means no effect
ClpP mod: qHTS Assay for Activators of ClpP | ATP-dependent Clp protease proteolytic subunit (Bacillus subtilis (strain 168)), P80244 | purified B. subtilis ClpP, FRET peptide cleavage, 20 min | Potency, µM (series often up to 57.5 µM), for the others: at the highest dose activity change, negative = active | 340,000 compounds, 1.9% hits | AID 651965, 2013; active means well fitted falling curve with a large enough effect; inconclusive means small, poorly fitted or top-dose-only effect; inactive means no such curve, though single readings can be large or run the other way; further: potency means the concentration at half of the fitted maximal effect; the source files actives as falling curves though it sought activators and does not explain the sign; nearly all actives have a fitted effect of over 65% in size
Target sequence (P80244 whole entry, looked up): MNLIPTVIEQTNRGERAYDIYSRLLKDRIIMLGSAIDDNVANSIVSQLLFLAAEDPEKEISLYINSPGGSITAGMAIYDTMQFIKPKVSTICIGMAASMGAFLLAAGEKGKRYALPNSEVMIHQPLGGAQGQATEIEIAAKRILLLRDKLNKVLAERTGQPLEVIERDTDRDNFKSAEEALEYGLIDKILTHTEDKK
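ClpP 10 microg/mL final, pH 8 Tris/KCl buffer with BSA, glycerol, Tween-20; compound pinned in; FRET-FV substrate; RT 20 min; Ex320/Em430; ΔFRET vs ADEP 5.8 microM, DMSO, no enzyme.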
CXXC DNA block: inhibitors of human MLL CXXC domain-DNA interaction. MLL-CXXC / FITC-HOXA9 DNA fluorescence polarization. Potency, µM (titrated, usually from 115 µM), inactives show at the highest dose activity change, negative = inhibition, actives largely listed as inhibitors. 290,000 compounds, 0.037% hits; active means well fitted inhibition curve with a large enough effect in the polarisation, with a control signal flat, not every such curve was filed as active; inconclusive means small, poorly fitted or top-dose-only effect, or effect the other way, or a change in a side signal; inactive means no such curve, though single readings can be large or run the other way; the % refers to the polarisation; further: potency means the concentration at half of the fitted maximal effect
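Fluorescence polarization: 7 uM MLL-CXXC (stock) preincubated 5 min with compounds, then 50 nM fluorescein-HOX-A9 DNA (stock) added; 30 min ambient. Buffer 50 mM Tris-HCl pH 7.5, 50 mM NaCl, 1 mM DTT, 0.05% BSA.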
Numbers without * were called inactive; ? = inconclusive; · = no result given; [ ] = remark or other dose. Compounds with a hit are over-represented: about 1.9% of the library has one in this group of screens.

SMILES	Epigenetic reg	Menin MLL FP TR	PINK1 expr mod	Menin-MLL FL inh	ClpP mod	CXXC DNA block
COc1ccc(-c2nc(CS(=O)CC(=O)NCc3ccc4c(c3)OCO4)c(C)o2)cc1OC (configuration not stated)	·	-4%	-2%	-1	3%	-1%
N#Cc1cc(C(=O)c2cc(Br)ccc2O)cn(Cc2ccccc2)c1=O	3%	-29%	?	?	·	3%
Cc1cc(C)n(CC(O)COc2cccc(OCC(O)Cn3nc(C)cc3C)c2)n1 (configuration not stated)	0%	-7%	-2%	6	1%	-5%
COCCC(=O)N1CCC(Oc2ccc(C(=O)NCCCC3CCCC3)cc2)CC1	·	·	2%	·	32µM*	4%
CCOc1ccc2[nH]c(C)c(CN3CCN(CC)CC3)c(=O)c2c1	-1%	-16%	-2%	3	16µM*	4%
COc1cc(OC)cc(-c2nnc(Nc3nc4c(F)cccc4s3)o2)c1	5%	?	-8%[38.3 µM]	6	?	-12%
O=C(COC(=O)[C@H](Cc1ccccc1)NC(=O)c1ccco1)Nc1ccccc1	·	·	0%	·	-2%	·
COc1ccc(/C=C(\C#N)C(=O)Nc2cc(C)c(Cl)cc2OC)cc1O	5%	·	10%	2	1%	-8%
Cc1c(C(=O)N2CC3CCC2C3)sc2ncnc(NCCc3ccccn3)c12 (configuration not stated)	·	·	-1%	·	·	·
CCCCc1c(C)c(C#N)c2[nH]c3ccccc3n2c1=O	-1%	·	40µM*	1	?	-2%
CC(C)CC1=C/C(=C/c2ccc(-c3ccccc3)o2)C(=O)O1	0%	?	-1%	24	25µM*	-2%
CCOC(=O)c1ccc(S(=O)(=O)N2CCN(c3nc(-c4cccs4)nc4ccccc34)CC2)cc1	·	·	1%	·	10µM*	·
CC1(C)Cc2nc3oc4c(NCCCN5CCOCC5)ncnc4c3cc2CO1	-3%	·	1%	-1	·	1%
C1=C(c2ccc(-c3ccccc3)cc2)Nc2ncnn2C1c1ccco1 (configuration not stated)	3%	?	18%	?	16µM*	?
CN(C)c1ccc(/C=C/c2ccnc3ccccc23)cc1Br	·	·	4%	·	-2%	·
Cc1cnc(SCc2ccccn2)nc1C1CCCN(C(=O)c2ccc(-c3ccccc3F)cc2)C1 (configuration not stated)	·	·	-1%	·	·	·
COc1ccc(NC(=O)CC2C(=O)N(c3ccc(Cl)cc3)C(=S)N2CCc2ccncc2)cc1 (configuration not stated)	0%	?	14%[38.3 µM]	3	1%	3%
CSc1nc(SCC(=O)NCc2ccco2)c2c3c(sc2n1)COC(C)(C)C3	-5%	-19%	13µM*	1	-18%	-6%
CCOc1ccc2c(c1)C(C)=CC(C)(C)N2C(=O)Nc1ccccc1F	0%	-2%	0%	4	28µM*	8%
Cc1nn(C)cc1CNC(=O)C1CCC(=O)N(Cc2cccc(C(F)(F)F)c2)C1 (configuration not stated)	·	·	-1%	·	25µM*	3%
CCN1CCN(CCCNC(=O)Cn2c(-c3cccs3)cc3ccccc32)CC1	1%	·	1%	·	10µM*	·
O=C(NCCO)c1cn(C2CCN(Cc3c(F)cccc3Cl)CC2)nn1	·	·	1%	·	·	·
O=C(O)c1c(Cl)c(Cl)c(Cl)c(Cl)c1C(=O)N1CCOCC1	-1%	-1%	0%	0	-1%	-1%
CC(C)NC(=O)c1cnc2sc(N3CCCCCC3)nn2c1=O	0%	·	1%	·	16µM*	·
CCC(=O)Nc1ccc(-c2nnc(SCc3ccccc3)n2C)cc1	·	·	0%	·	-3%	·
SMILES	Epigenetic reg	Menin MLL FP TR	PINK1 expr mod	Menin-MLL FL inh	ClpP mod	CXXC DNA block
CSCC[C@H](NC(=O)[C@H](CC(C)C)NC(=O)CNC(=O)[C@H](Cc1ccc(O)cc1)NC(=O)[C@H](Cc1ccccc1)NC(=O)[C@H](CCCCN)NC(=O)[C@H](CC(N)=O)NC(=O)[C@@H]1CCCN1C(=O)[C@H](CC(=O)O)NC(=O)[C@H](C)NC(=O)[C@@H]1CCC(=O)N1)C(N)=O	·	0%	·	-1	·	·
CC1(C)Cc2ccccc2C(NNC(=O)c2ccncc2)=N1	-1%	0%	-1%	-1	3%	-13%
CCOC(=O)Cc1c(C)nc2cc(-c3ccc(C(C)(C)C)cc3)[nH]n2c1=O	0%	0%	23%[38.3 µM]	0	32µM*	14%
COc1ccc(OC)c(/C=N/NC(=O)CCCC(=O)Nc2cccc(Br)c2)c1	-2%	41%	0%[38.3 µM]	0	25µM*	-7%
CCN1CCCC1CNC(=O)c1cnn(-c2nccc(-c3cccs3)n2)c1C1CC1 (configuration not stated)	·	·	2%	·	·	·
CC(C)NCC(=O)NC12CC3CC(CC(C3)C1)C2	-1%	-2%	0%	0	16µM*	-5%
CCCC(=O)Nc1ccc2oc(-c3cccnc3)nc2c1	-3%	-8%	-1%	0	16µM*	11%
CCOC(=O)c1[nH]c2cc(OC)c(OC)cc2c1NC(=O)CN1CCN(C)CC1	-1%	2%	·	3	·	1%
Cc1c(Br)cnc2ccccc12	·	·	·	·	-2%	·
COc1cccc(C(=O)NCc2nc(-c3cccc(NC(=O)c4ccoc4C)c3)oc2C)c1OC	·	·	0%	·	·	·
CC1(C)Cc2c(C#N)c(N3CCOCC3)nc(-c3ccccc3)c2CO1	0%	-13%	0%	-1	35µM*	3%
O=C(c1ccc2[nH]ccc2c1)N1CCOc2ccc(CN3CCN(c4ccccn4)CC3)cc2C1	·	·	-1%	·	·	·
N#CN=c1snc(-c2ccccc2Cl)n1-c1ccc(F)cc1	·	·	-1%	·	1%	·
O=C1CCc2cc(-c3csc(-c4ccc(O)cc4)n3)ccc2N1	·	·	6%	·	?	·
COc1cccc(COc2ccc3c(C)c(Cc4ccccc4)c(=O)oc3c2)c1	·	·	-1%	·	13µM*	·
COc1ccc(NC(=O)c2cc(-c3ccc(C)cc3)on2)cc1OC	·	0%	0%	-3	?	-10%
Cn1c(N)c(C(=O)COC(=O)CNS(=O)(=O)c2ccc(Cl)c(Cl)c2)c(=O)n(C)c1=O	0%	-1%	-1%	1	32µM*	-3%
O=C(O)c1ccc(CSc2nnc(-c3ccccc3Br)o2)cc1	·	12%	1%	-1	-1%	-18%
COc1cc(NC(=O)c2ccc(-c3nc(CSc4ccccc4)c(C)o3)cc2)cc(OC)c1	-5%	·	3%	·	14µM*	·
Cc1nc(NCc2ccco2)c2c3c(sc2n1)CCC3	-1%	11%	3%	5	-2%	-5%
Cc1ccc(C2=NOC(=O)/C2=C\C=C\c2ccccc2)cc1	1%	?	-1%	?	32µM*	-6%
CNC(=O)/C(C#N)=C/c1c(N2CC(C)OC(C)C2)nc2ccccn2c1=O (configuration not stated)	-2%	-11%	5%	-3	28µM*	-4%
COc1ccc(OC)c(-c2ccnc(-n3ncc(C(=O)N4CCN(CCO)CC4)c3C3CC3)n2)c1	·	·	0%	·	·	·
